Holding throughout (assay): NCI-60 one-dose screen, 48 h (100 = growth as untreated, 0 = no growth, -100 = all killed)
The subject of one assay is SR leukemia. Particulars: 10 µM.
A further assay concerns RPMI-8226 leukemia. Particulars: 10 µM.
For another assay, the system named is OVCAR-8 ovarian. The following applies: 10 µM.
In another assay the test system is OVCAR-5 ovarian. Particulars: 10 µM.
For another assay, the system named is OVCAR-4 ovarian. Particulars: 10 µM.
The next assay deals with SK-OV-3 ovarian. The following applies: 10 µM.
Another assay deals with IGROV1 ovarian. Particulars: 10 µM.
The next assay deals with OVCAR-3 ovarian. Particulars: 10 µM.
In the next assay the test system is NCI/ADR-RES ovarian. Particulars: 10 µM.
In another assay the test system is T-47D breast. Particulars: 10 µM.
A further assay relates to BT-549 breast. The following applies: 10 µM.
The next assay deals with MDA-MB-435 melanoma. The following applies: 10 µM.
Another assay deals with SW-620 colon. The following applies: 10 µM.
A further assay deals with HCT-116 colon. Particulars: 10 µM.
Another assay deals with HCC-2998 colon. The following applies: 10 µM.
The subject of a further assay is KM12 colon. Particulars: 10 µM.
The next assay deals with MCF7 breast. Particulars: 10 µM unless noted.
The test system of another assay is HS 578T breast. Particulars: 10 µM.

This is part of a sample that, as a whole, favours compounds with a hit. Of some 83,000 tested, about 20% had one in any assay.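 How to read the values: 0–100, growth inhibition (40 = 60% inhibited); 0, no net growth; -100 to 0, cell death (-40 = 40% of starting cells died; -100 = all dead).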 A number with no mark means an inactive call. The source made the active and inactive calls. Rule for the calls: active = growth percent below 10; inactive = the rest.

For the compound `NC(=O)N/N=C\c1ccco1`, the growth in the assay with SR leukemia was 107%; in the assay with RPMI-8226 leukemia, 105%; with OVCAR-8 ovarian, 109%; in the assay on OVCAR-5 ovarian it was 118%; in the assay on OVCAR-4 ovarian, 121%; in the assay on SK-OV-3 ovarian, 102%. Also, the growth with IGROV1 ovarian was 99.6%; in the assay with OVCAR-3 ovarian, 125%; in the assay on NCI/ADR-RES ovarian, 101%; in the assay on T-47D breast it was 107%; in the assay with BT-549 breast, 94.9%; in the assay on MDA-MB-435 melanoma it was 118%. Moreover, the growth with SW-620 colon was 107%; with HCT-116 colon, 101%; in the assay on HCC-2998 colon, 99.3%; with KM12 colon it was 113%.
On to `CNC(=O)c1ccccc1CC1(O)c2ccccc2Oc2ccccc21`, for which the growth in the assay with SR leukemia is 8.48% (active); with RPMI-8226 leukemia it was 70.5%; in the assay with OVCAR-8 ovarian, 74.4%; in the assay on OVCAR-5 ovarian, 80.4%; with OVCAR-4 ovarian, 83.6%; in the assay with SK-OV-3 ovarian, 73.7%. In addition, the growth with IGROV1 ovarian was 43%; in the assay on OVCAR-3 ovarian, 24.7%; in the assay on NCI/ADR-RES ovarian, 29%; in the assay with T-47D breast, 49.4%; in the assay with MDA-MB-435 melanoma, -51.3% (active); in the assay with SW-620 colon, 29.2%. Also, the growth in the assay with MCF7 breast was 25.6%; in the assay on HCT-116 colon, 32.4%; in the assay on HCC-2998 colon, 80.9%; in the assay with KM12 colon, 34.5%.
`COc1ncnc2c1cnn2C`: the growth is 82.6% in the assay on SR leukemia; 107% with RPMI-8226 leukemia; 103% in the assay with OVCAR-8 ovarian; 103% in the assay on OVCAR-5 ovarian; 117% in the assay on OVCAR-4 ovarian; 104% in the assay on SK-OV-3 ovarian. Also, the growth is 110% with IGROV1 ovarian; 109% in the assay with OVCAR-3 ovarian; 104% in the assay on NCI/ADR-RES ovarian; 97.1% in the assay with T-47D breast; 107% in the assay with MDA-MB-435 melanoma; 105% with SW-620 colon. In addition, the growth is 101% in the assay on MCF7 breast, 103% in the assay on HCT-116 colon and 103% with KM12 colon.
For the compound `CCOC(=O)C(CCC(C)C)C(=O)OCC`, the growth was 79.7% in the assay on SR leukemia; 98.8% with RPMI-8226 leukemia; 95.6% with OVCAR-8 ovarian; 107% with OVCAR-5 ovarian; 107% in the assay with OVCAR-4 ovarian; 106% in the assay with SK-OV-3 ovarian. Also, the growth with IGROV1 ovarian was 102%; in the assay with OVCAR-3 ovarian, 109%; in the assay with NCI/ADR-RES ovarian, 108%; in the assay on T-47D breast, 100%; with BT-549 breast it was 104%; in the assay with MDA-MB-435 melanoma it was 102%. Further, the growth in the assay with SW-620 colon is 102%; in the assay with MCF7 breast, 97.5%; in the assay with HCT-116 colon, 108%; in the assay on HCC-2998 colon, 101%; with KM12 colon it was 104%.
On to `Cc1cc(=O)n(-c2ccc(F)cc2)[nH]1`, for which the growth is 97.1% with SR leukemia; 94.2% in the assay on RPMI-8226 leukemia; 95.2% in the assay with OVCAR-8 ovarian; 94.9% with OVCAR-5 ovarian; 99.2% in the assay with OVCAR-4 ovarian; 95.3% with SK-OV-3 ovarian. Moreover, the growth with IGROV1 ovarian was 102%; in the assay on OVCAR-3 ovarian, 103%; in the assay on HS 578T breast it was 102%; in the assay on NCI/ADR-RES ovarian, 109%; with T-47D breast, 69.5%; with MDA-MB-435 melanoma, 105%. Also, the growth in the assay on SW-620 colon is 103%; in the assay with MCF7 breast it was 86.7%; in the assay on HCT-116 colon it was 104%; in the assay on HCC-2998 colon, 106%; in the assay on KM12 colon, 106%.
For `CC(=O)c1ccc(C)c(N)c1`, the growth in the assay with SR leukemia was 106%; with RPMI-8226 leukemia, 101%; in the assay with OVCAR-8 ovarian, 96.4%; with OVCAR-5 ovarian, 102%; with OVCAR-4 ovarian it was 111%; in the assay with SK-OV-3 ovarian it was 98.6%. The growth is 95.8% in the assay on IGROV1 ovarian; 108% in the assay on OVCAR-3 ovarian; 91.2% in the assay with NCI/ADR-RES ovarian; 99.8% with T-47D breast; 94.7% with BT-549 breast; 114% in the assay with MDA-MB-435 melanoma. Moreover, the growth is 101% in the assay with SW-620 colon; 97.1% with MCF7 breast; 94.2% in the assay with HCT-116 colon; 108% in the assay on HCC-2998 colon; 97% with KM12 colon.
Regarding `NC(C(=O)O)C(O)c1ccco1` (centres undefined), the growth is 112% in the assay with SR leukemia; 101% in the assay with RPMI-8226 leukemia; 103% with OVCAR-8 ovarian; 108% in the assay with OVCAR-5 ovarian; 114% in the assay on OVCAR-4 ovarian; 107% with SK-OV-3 ovarian. In addition, the growth in the assay with IGROV1 ovarian was 124%; with OVCAR-3 ovarian it was 117%; with NCI/ADR-RES ovarian it was 112%; in the assay on T-47D breast, 98%; in the assay with BT-549 breast, 109%; in the assay with MDA-MB-435 melanoma, 107%. Further, the growth was 102% in the assay on SW-620 colon; 95.2% in the assay on MCF7 breast; 111% in the assay on HCT-116 colon; 107% in the assay on HCC-2998 colon; 107% in the assay on KM12 colon.
With `NC(C(=O)O)c1ccc([N+](=O)[O-])cc1` (centres undefined), the growth was 113% in the assay on SR leukemia; 116% in the assay with RPMI-8226 leukemia; 112% in the assay with OVCAR-8 ovarian; 92.2% in the assay on OVCAR-5 ovarian; 107% with OVCAR-4 ovarian; 96.4% with SK-OV-3 ovarian. Moreover, the growth with IGROV1 ovarian was 109%; with OVCAR-3 ovarian, 107%; with HS 578T breast it was 117%; with NCI/ADR-RES ovarian it was 105%; in the assay with T-47D breast it was 99.3%; in the assay with MDA-MB-435 melanoma, 111%. Further, the growth was 109% in the assay on SW-620 colon; 95.3% in the assay with MCF7 breast; 105% in the assay on HCT-116 colon; 111% in the assay on HCC-2998 colon; 99.4% in the assay with KM12 colon.
For the compound `CCCCCCCCCCCCCCCCC1CC(=O)OC1=O` (centres undefined), the growth with SR leukemia is 99.3%; in the assay with RPMI-8226 leukemia, 108%; with OVCAR-8 ovarian it was 101%; with OVCAR-5 ovarian, 102%; in the assay with OVCAR-4 ovarian it was 108%; in the assay on SK-OV-3 ovarian it was 106%. Moreover, the growth with IGROV1 ovarian is 124%; in the assay with OVCAR-3 ovarian, 119%; in the assay on HS 578T breast it was 106%; in the assay on NCI/ADR-RES ovarian, 113%; in the assay on T-47D breast, 97.4%; in the assay on MDA-MB-435 melanoma, 101%. The growth in the assay with SW-620 colon is 105%; with MCF7 breast, 98.5%; with HCC-2998 colon it was 114%; in the assay with KM12 colon it was 108%.
`COC(=O)c1ccc(NC(=O)CCl)cc1`: the growth in the assay with SR leukemia was 38.7%; with RPMI-8226 leukemia, 70.4%; in the assay on OVCAR-8 ovarian, 85.5%; with OVCAR-5 ovarian, 96.4%; in the assay with OVCAR-4 ovarian, 95.4%; with SK-OV-3 ovarian, 96.7%. Further, the growth was 50.6% with IGROV1 ovarian; 82.4% in the assay on OVCAR-3 ovarian; 97.1% with NCI/ADR-RES ovarian; 69.7% with T-47D breast; 67.9% in the assay on BT-549 breast; 73.8% with MDA-MB-435 melanoma. Besides, the growth was 76.6% in the assay on SW-620 colon, 58.3% in the assay on MCF7 breast, 70% in the assay with HCT-116 colon and 113% with HCC-2998 colon.

Values taken from PubChem BioAssay (NCI).
